Test results reported in PubChem BioAssay (NCI).
Compounds without any hit were thinned out: in the full panel of roughly 79,000, 15% have a hit. Calls of active or inactive are those of the source. No stated cut-off is given here; in the data, active means growth inhibition above about 70%; inactive means the rest.

Experiments:
[1] = NCI Yeast Anticancer Drug Screen. Data for the rad52 strain (AID 147);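 further: 0% = growth of vehicle-treated control cultures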; conditions: S. cerevisiae rad52 mutant growth inhibition, stronger effect = higher value
How it was run: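 Screen used a yeast mutant impaired in DNA repair. After compound exposure, growth was measured. Values reflect inhibition compared with vehicle-treated cells.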

[2] = NCI Yeast Anticancer Drug Screen. Data for the wt1 strain (AID 149);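 further: 0% = growth of vehicle-treated wt1 cultures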; conditions: S. cerevisiae wt1 strain (SPY 50644) growth inhibition, stronger effect = higher value
How it was run: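 Yeast wt1 strain exposed to compounds; growth inhibition measured relative to vehicle-treated controls.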

[3] = NCI Yeast Anticancer Drug Screen. Data for the rad50EPP+ strain (AID 151);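 further: 0% = growth of vehicle-treated control cultures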; conditions: S. cerevisiae rad50 mutant strain, stronger effect = higher value
How it was run: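 Exposing the rad50EPP+ strain to each compound, growth was compared with vehicle-only cultures to give inhibition.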

[4] = NCI Yeast Anticancer Drug Screen. Data for the mgt1 strain (AID 153); conditions: S. cerevisiae mgt1 mutant growth inhibition, stronger effect = higher value
How it was run: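 Genetically defined yeast (mgt1) treated with compound; inhibition of growth expressed against vehicle-treated controls.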

[5] = NCI Yeast Anticancer Drug Screen. Data for the rad50 strain (AID 155);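 further: 0% = growth of vehicle-only cultures of the same strain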; conditions: S. cerevisiae rad50 strain growth inhibition, stronger effect = higher value
How it was run: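 Yeast carrying a defined DNA repair defect were exposed to test compounds, and growth was compared with vehicle-treated controls to give percent inhibition.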

[6] = NCI Yeast Anticancer Drug Screen. Data for the mec2-1 strain (AID 157); conditions: S. cerevisiae mec2-1 strain, stronger effect = higher value
How it was run: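 Readout is yeast growth inhibition, normalised to vehicle-treated controls, in the mec2-1 strain exposed to compound.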

[7] = NCI Yeast Anticancer Drug Screen. Data for the rad14 strain (AID 159);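 further: 0% = growth of vehicle-treated control cultures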; conditions: S. cerevisiae rad14 strain growth inhibition, stronger effect = higher value
How it was run: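 Yeast cells carrying a defined DNA-repair defect were exposed to compounds, and growth inhibition was calculated relative to vehicle-treated control cultures.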

[8] = NCI Yeast Anticancer Drug Screen. Data for the sgs1 mgt1 strain (AID 161);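 further: 0% = growth of cultures given vehicle only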; conditions: S. cerevisiae sgs1 mgt1 strain, stronger effect = higher value
How it was run: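 Yeast cells carrying a defined DNA-repair defect were exposed to test compounds. Growth inhibition was measured relative to vehicle-treated controls.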

[9] = NCI Yeast Anticancer Drug Screen. Data for the CLN2oe strain (AID 163);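 further: 0% = growth of vehicle-only control cultures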; conditions: S. cerevisiae CLN2oe strain, stronger effect = higher value
How it was run: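 Values reflect how much compound exposure reduced yeast growth, referenced to vehicle-exposed cells. Assay organism is a strain with a defined genetic change affecting cell-cycle control.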

[10] = NCI Yeast Anticancer Drug Screen. Data for the cln2 rad14 strain (AID 165);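 further: 0% = growth equal to vehicle treated cultures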; conditions: S. cerevisiae cln2 rad14 strain, stronger effect = higher value
How it was run: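 Relative to vehicle controls, growth inhibition of compound-treated cln2 rad14 yeast was recorded.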

[11] = NCI Yeast Anticancer Drug Screen. Data for the bub3 strain (AID 167); conditions: S. cerevisiae bub3 mutant strain, stronger effect = higher value
How it was run: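 Compounds were applied to a genetically altered yeast strain carrying a cell-cycle control defect. Growth inhibition was scored against vehicle-treated controls.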

[12] = NCI Yeast Anticancer Drug Screen. Data for the wt2 strain (AID 169);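 further: 0% = growth of vehicle-treated yeast cultures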; conditions: S. cerevisiae wt2 strain growth inhibition, stronger effect = higher value
How it was run: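 Values express reduction in yeast growth under compound treatment, referenced to vehicle-treated cells.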

[13] = NCI Yeast Anticancer Drug Screen. Data for the mlh1 strain (AID 171);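 further: 0% = growth of vehicle-treated control cultures of the same strain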; conditions: S. cerevisiae mlh1 strain growth inhibition, stronger effect = higher value
How it was run: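 Steps: expose the defined-mutant yeast strain to compound; expose a parallel culture to vehicle; measure growth; express compound effect as inhibition relative to the vehicle culture.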

[14] = NCI Yeast Anticancer Drug Screen. Data for the sgs1 strain (AID 173);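 further: 0% = growth of vehicle-only control cultures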; conditions: S. cerevisiae sgs1 mutant, stronger effect = higher value
How it was run: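 Treat defined-mutant yeast with compound; measure growth; calculate inhibition relative to vehicle-treated cells.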

[15] = NCI Yeast Anticancer Drug Screen. Data for the mlh1 rad18 strain (AID 175); conditions: S. cerevisiae mlh1 rad18 strain growth inhibition, stronger effect = higher value
How it was run: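 Test agents were incubated with a yeast strain of defined genotype (DNA damage repair defect). Inhibition of growth was derived by comparison with vehicle-exposed cultures.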

[16] = NCI Yeast Anticancer Drug Screen. Data for the rad18 strain (AID 177); conditions: S. cerevisiae rad18 mutant growth inhibition, stronger effect = higher value
How it was run: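 A genetically defined yeast mutant impaired in DNA damage repair was treated with test compounds, then its growth was measured against cultures receiving vehicle alone.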

[17] = at 5.0 µM (retest, dose inferred, filed as 0.5)
[18] = at 50.0 µM (retest, dose inferred, filed as 5.0)

Measured: growth inhibition

CN1CCN(C(=O)/C=C/C(=O)c2ccccc2)CC1
active: [1]; at 100.0 µM 86% | [2]; at 100.0 µM 87% | [4]; at 33.0 µM 79% | [4]; at 100.0 µM 95% | [5]; at 50.0 µM 93.3% | [5]; at 100.0 µM 90% | [6]; at 50.0 µM 95% | [6]; at 100.0 µM 94% | [7]; at 100.0 µM 87% | [8]; at 50.0 µM 95.5% | [9]; at 100.0 µM 76% | [10]; at 50.0 µM 72.8% | [11]; at 33.0 µM 80% | [11]; [18] 91% | [11]; at 50.0 µM 82.5% | [11]; at 100.0 µM 90% | [12]; at 33.0 µM 76% | [12]; at 100.0 µM 93% | [13]; at 33.0 µM 85% | [13]; at 100.0 µM 96% | [14]; at 33.0 µM 84% | [14]; at 100.0 µM 95% | [15]; at 50.0 µM 97.5% | [16]; at 33.0 µM 84% | [16]; at 100.0 µM 95%
inactive: [1]; at 1.2 µM 4% | [1]; at 3.7 µM 11% | [1]; at 11.0 µM 24% | [1]; at 33.0 µM 63% | [2]; at 1.2 µM 4% | [2]; at 3.7 µM 12% | [2]; at 11.0 µM 24% | [2]; at 33.0 µM 47% | [3]; at 1.2 µM 4% | [3]; at 3.7 µM 13% | [3]; at 11.0 µM 31% | [3]; at 33.0 µM 50% | [3]; at 100.0 µM 66% | [4]; at 1.2 µM 2% | [4]; at 3.7 µM 10% | [4]; at 11.0 µM 34% | [5]; at 1.2 µM -3% | [5]; at 3.7 µM -8% | [5]; [17] 9% | [5]; at 11.0 µM 23% | [5]; at 33.0 µM 69% | [5]; [18] -3% | [6]; at 1.2 µM 2% | [6]; at 3.7 µM 12% | [6]; [17] -3% | [6]; at 11.0 µM 35% | [6]; at 33.0 µM 67% | [6]; [18] -3% | [7]; at 1.2 µM 9% | [7]; at 3.7 µM 12% | [7]; at 11.0 µM 20% | [7]; at 33.0 µM 40% | [8]; [17] 6% | [8]; [18] -9% | [9]; at 1.2 µM 3% | [9]; at 3.7 µM 6% | [9]; at 11.0 µM 15% | [9]; at 33.0 µM 36% | [10]; [17] 39% | [10]; [18] -10% | [11]; at 1.2 µM -3% | [11]; at 3.7 µM 3% | [11]; [17] 7% | [11]; at 11.0 µM 28% | [12]; at 1.2 µM 1% | [12]; at 3.7 µM 10% | [12]; at 11.0 µM 36% | [13]; at 1.2 µM -1% | [13]; at 3.7 µM 12% | [13]; at 11.0 µM 35% | [14]; at 1.2 µM 5% | [14]; at 3.7 µM 15% | [14]; at 11.0 µM 42% | [15]; [17] -5% | [15]; [18] 7% | [16]; at 1.2 µM 2% | [16]; at 3.7 µM 11% | [16]; at 11.0 µM 38%

COc1cc([C@@H]2c3cc4c(cc3[C@H](OC3OC5COC(C(C)C)OC5C(O)C3O)C3COC(=O)[C@@H]32)OCO4)cc(OC)c1O (stereo partly specified)
inactive: [1]; at 1.2 µM -10% | [1]; at 3.7 µM -17% | [1]; at 11.0 µM -26% | [1]; at 33.0 µM 35% | [2]; at 1.2 µM -25% | [2]; at 3.7 µM -31% | [2]; at 11.0 µM 12% | [2]; at 33.0 µM -18% | [2]; at 100.0 µM 9% | [3]; at 1.2 µM -15% | [3]; at 3.7 µM -19% | [3]; at 11.0 µM -46% | [3]; at 33.0 µM -41% | [3]; at 100.0 µM -37% | [4]; at 1.2 µM -31% | [4]; at 3.7 µM -8% | [4]; at 11.0 µM -32% | [4]; at 33.0 µM -29% | [4]; at 100.0 µM 22% | [5]; at 1.2 µM -22% | [5]; at 3.7 µM -32% | [5]; [17] 18% | [5]; at 11.0 µM -11% | [5]; at 33.0 µM 42% | [5]; at 50.0 µM 1.85% | [6]; at 1.2 µM 4% | [6]; at 3.7 µM 1% | [6]; [17] 9% | [6]; at 11.0 µM -17% | [6]; at 33.0 µM -5% | [6]; [18] 47% | [6]; at 50.0 µM 22.4% | [6]; at 100.0 µM 34% | [7]; at 1.2 µM -14% | [7]; at 3.7 µM -27% | [7]; at 11.0 µM -11% | [7]; at 33.0 µM -22% | [7]; at 100.0 µM 8% | [8]; [17] -1% | [8]; [18] 32% | [8]; at 50.0 µM 28.6% | [9]; at 1.2 µM -3% | [9]; at 3.7 µM 3% | [9]; at 11.0 µM 3% | [9]; at 33.0 µM -22% | [9]; at 100.0 µM 7% | [10]; [17] 10% | [10]; [18] 9% | [10]; at 50.0 µM 13.6% | [11]; at 1.2 µM -66% | [11]; at 3.7 µM -39% | [11]; [17] 10% | [11]; at 11.0 µM -50% | [11]; at 33.0 µM -63% | [11]; [18] 21% | [11]; at 50.0 µM 8.5% | [11]; at 100.0 µM -2% | [12]; at 1.2 µM -58% | [12]; at 3.7 µM -40% | [12]; at 11.0 µM -45% | [12]; at 33.0 µM -19% | [13]; at 1.2 µM -31% | [13]; at 3.7 µM -8% | [13]; at 11.0 µM -32% | [13]; at 33.0 µM -29% | [13]; at 100.0 µM 22% | [14]; at 1.2 µM -6% | [14]; at 3.7 µM -9% | [14]; at 11.0 µM 1% | [14]; at 33.0 µM -5% | [14]; at 100.0 µM 45% | [15]; [17] 18% | [15]; [18] 44% | [15]; at 50.0 µM -64.6% | [16]; at 1.2 µM 6% | [16]; at 3.7 µM -5% | [16]; at 11.0 µM 2% | [16]; at 33.0 µM -21% | [16]; at 100.0 µM 41%
active: [1]; at 100.0 µM 78% | [5]; [18] 96% | [5]; at 100.0 µM 82% | [12]; at 100.0 µM 83%
